Laboratory results from PubChem BioAssay AID1159580 (chemical genetic matrix, 2015).
Out of some 5,500 compounds screened, about 2,000 (36%) were called active. Roughly 18% stayed inconclusive and do not appear here. Rule as the data show it: active = normalized growth mostly below about 0.91 (no sharp cut-off); inconclusive = no clear call, values can overlap the other calls; inactive = mostly above about 0.92. The list shows a part of the results.

Experiment: chemical genetic growth profiling, strain panel (AID 1159580);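 also: tested at 20 µM; growth read once vehicle control cultures reached saturation at 30 °C; 1 = growth at the plate median or of vehicle wells; lower values mean less growth of the strain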
Details: growth OD

Measured: normalized growth

CCN(CC)C(=O)N1CCN(C)CC1
inactive: S. cerevisiae deletion strains, locus YJR075W, strain HOC1, active compounds read low 1.03 | S. cerevisiae deletion strains, locus YKL009W, strain mrt4, active compounds read low 0.989 | S. cerevisiae deletion strains, locus YKL068W, active compounds read low 1 | S. cerevisiae deletion strains, locus YKL085W, strain MDH1 (second series), active compounds read low 1.04 | S. cerevisiae deletion strains, locus YKL085W, strain MDH1, active compounds read low 1.04 | S. cerevisiae deletion strains, locus YKL160W, strain elf1, active compounds read low 0.975 | S. cerevisiae deletion strains, locus YKR001C, strain vps1, active compounds read low 1.01 | S. cerevisiae deletion strains, locus YKR026C, strain gcn3, active compounds read low 0.965 | S. cerevisiae deletion strains, locus YKR091W, strain srl3, active compounds read low 0.949 | S. cerevisiae deletion strains, locus YLL001W, strain dnm1, active compounds read low 0.997 | S. cerevisiae deletion strains, locus YLL026W, active compounds read low 0.974 | S. cerevisiae deletion strains, locus YLL041C, strain sdh2, active compounds read low 0.994 | S. cerevisiae deletion strains, locus YLR027C, strain aat2, active compounds read low 0.964 | S. cerevisiae deletion strains, locus YLR039C, strain RIC1, active compounds read low 0.975 | S. cerevisiae deletion strains, locus YLR058C, strain SHM2, active compounds read low 1.02 | S. cerevisiae deletion strains, locus YLR102C, strain apc9, active compounds read low 0.993 | S. cerevisiae deletion strains, locus YLR113W, strain HOG1, active compounds read low 1 | S. cerevisiae deletion strains, locus YLR221C, strain rsa3, active compounds read low 0.963 | S. cerevisiae deletion strains, locus YLR258W, strain gsy2, active compounds read low 0.981 | S. cerevisiae deletion strains, locus YLR262C, strain YPT6 (second series), active compounds read low 0.967 | S. cerevisiae deletion strains, locus YLR262C, strain YPT6, active compounds read low 0.976 | S. cerevisiae deletion strains, locus YLR268W, strain sec22, active compounds read low 1.01 | S. cerevisiae deletion strains, locus YLR320W, strain mms22, active compounds read low 0.974 | S. cerevisiae deletion strains, locus YLR330W, strain CHS5, active compounds read low 1.01 | S. cerevisiae deletion strains, locus YLR342W, strain FKS1 (second series), active compounds read low 1.03 | S. cerevisiae deletion strains, locus YLR342W, strain FKS1, active compounds read low 0.98 | S. cerevisiae deletion strains, locus YLR357W, strain rsc2, active compounds read low 0.937 | S. cerevisiae deletion strains, locus YLR370C, strain arc18, active compounds read low 0.97 | S. cerevisiae deletion strains, locus YLR371W, strain rom2, active compounds read low 0.99 | S. cerevisiae deletion strains, locus YLR384C, strain iki3, active compounds read low 0.989 | S. cerevisiae deletion strains, locus YLR418C, strain cdc73, active compounds read low 0.947 | S. cerevisiae deletion strains, locus YML016C, strain PPZ1, active compounds read low 1.01 | S. cerevisiae deletion strains, locus YML032C, strain rad52, active compounds read low 0.995 | S. cerevisiae deletion strains, locus YML120C, strain ndi1, active compounds read low 0.961 | S. cerevisiae deletion strains, locus YML124C, strain tub3, active compounds read low 0.99 | S. cerevisiae deletion strains, locus YMR058W, strain fet3, active compounds read low 0.979 | S. cerevisiae deletion strains, locus YMR078C, strain ctf18, active compounds read low 0.993 | S. cerevisiae deletion strains, locus YMR125W, strain sto1, active compounds read low 0.973 | S. cerevisiae deletion strains, locus YMR129W, active compounds read low 0.964 | S. cerevisiae deletion strains, locus YMR205C, strain PFK2, active compounds read low 0.97 | S. cerevisiae deletion strains, locus YMR223W, strain ubp8, active compounds read low 0.993 | S. cerevisiae deletion strains, locus YMR231W, strain pep5, active compounds read low 0.981 | S. cerevisiae deletion strains, locus YMR263W, strain SAP30, active compounds read low 1.02 | S. cerevisiae deletion strains, locus YMR307W, strain GAS1, active compounds read low 0.999 | S. cerevisiae deletion strains, locus YNL067W, strain RPL9B, active compounds read low 1 | S. cerevisiae deletion strains, locus YNL071W, strain lat1, active compounds read low 0.964 | S. cerevisiae deletion strains, locus YNL128W, strain TEP1, active compounds read low 1.02 | S. cerevisiae deletion strains, locus YNL153C, strain GIM3, active compounds read low 1.01 | S. cerevisiae deletion strains, locus YNL183C, strain NPR1, active compounds read low 0.986 | S. cerevisiae deletion strains, locus YNL209W, strain ssb2, active compounds read low 0.969 | S. cerevisiae deletion strains, locus YNL233W, strain BNI4, active compounds read low 1.01 | S. cerevisiae deletion strains, locus YNL248C, strain rpa49, active compounds read low 0.888 | S. cerevisiae deletion strains, locus YNL250W, strain rad50, active compounds read low 1.01 | S. cerevisiae deletion strains, locus YNL271C, strain bni1, active compounds read low 1 | S. cerevisiae deletion strains, locus YNL298W, strain CLA4, active compounds read low 1.03 | S. cerevisiae deletion strains, locus YNL307C, strain MCK1, active compounds read low 1 | S. cerevisiae deletion strains, locus YNL322C, strain KRE1 (second series), active compounds read low 0.979 | S. cerevisiae deletion strains, locus YNR049C, strain mso1, active compounds read low 0.942 | S. cerevisiae deletion strains, locus YNR052C, strain pop2, active compounds read low 1 | S. cerevisiae deletion strains, locus YOL006C, strain TOP1, active compounds read low 1.03 | S. cerevisiae deletion strains, locus YOL012C, strain htz1 0.747 | S. cerevisiae deletion strains, locus YOL147C, strain pex11, active compounds read low 0.986 | S. cerevisiae deletion strains, locus YOR001W, strain rrp6, active compounds read low 0.976 | S. cerevisiae deletion strains, locus YOR061W, strain CKA2, active compounds read low 1.02 | S. cerevisiae deletion strains, locus YOR069W, strain VPS5, active compounds read low 1.01 | S. cerevisiae deletion strains, locus YOR070C, strain gyp1, active compounds read low 0.994 | S. cerevisiae deletion strains, locus YOR080W, strain dia2, active compounds read low 0.985 | S. cerevisiae deletion strains, locus YOR083W, strain WHI5, active compounds read low 0.995 | S. cerevisiae deletion strains, locus YOR106W, strain vam3, active compounds read low 0.976 | S. cerevisiae deletion strains, locus YOR136W, strain idh2, active compounds read low 0.991 | S. cerevisiae deletion strains, locus YOR144C, strain elg1, active compounds read low 1 | S. cerevisiae deletion strains, locus YOR184W, strain ser1, active compounds read low 1.02 | S. cerevisiae deletion strains, locus YOR231W, strain MKK1, active compounds read low 1.02 | S. cerevisiae deletion strains, locus YOR265W, strain rbl2, active compounds read low 0.989 | S. cerevisiae deletion strains, locus YOR270C, strain vph1, active compounds read low 0.965 | S. cerevisiae deletion strains, locus YOR290C, strain snf2, active compounds read low 0.966 | S. cerevisiae deletion strains, locus YOR316C, strain cot1, active compounds read low 1 | S. cerevisiae deletion strains, locus YPL051W, strain arl3, active compounds read low 1 | S. cerevisiae deletion strains, locus YPL078C, strain atp4, active compounds read low 0.973 | S. cerevisiae deletion strains, locus YPL106C, strain sse1, active compounds read low 0.898 | S. cerevisiae deletion strains, locus YPL240C, strain hsp82, active compounds read low 0.974 | S. cerevisiae deletion strains, locus YPL241C, strain CIN2, active compounds read low 1 | S. cerevisiae deletion strains, locus YPL256C, strain CLN2, active compounds read low 1.04 | S. cerevisiae deletion strains, locus YPR119W, strain clb2, active compounds read low 0.998 | S. cerevisiae deletion strains, locus YPR141C, strain kar3, active compounds read low 0.981 | S. cerevisiae deletion strains, locus YPR163C, strain tif3, active compounds read low 1 | S. cerevisiae deletion strains, locus YPR167C, strain met16, active compounds read low 0.996 | S. cerevisiae deletion strains, strain wtn01, active compounds read low 1.01 | S. cerevisiae strains, strain wild type, active compounds read low 1.01
